# Measurements taken from PubChem BioAssay (EPA / NIEHS).
# Calls of active or inactive are those of the source. The calls were made as follows: active = hit-call score of the fitted dose curve at least 0.9, where 1 is the maximum; inactive = score below 0.9.
# Read-out: Human Leukocyte Antigen - DR isotype (HLADR), HLA-DRA (gene 3122)
# Test: BSK_BE3C_HLADR: BioMAP Diversity Plus: BE3C Assay for Human Leukocyte Antigen - DR isotype (HLADR) Biomarker Activity (AID 2283032)
# Conditions: primary human bronchial epithelial cells; actives raise or lower the signal
# Experimental: BSK_BE3C is a cell-based, multiplexed-readout assay that uses bronchial epithelial cell, a human lung primary cell, with measurements taken at 24 hours after chemical dosing in a 96-well plate.BSK_BE3C_HLADR is an assay component measured in the BSK_BE3C assay. It measures HLA-DR antibody related to regulation of gene expression using ELISA technology.Data from the assay component BSK_BE3C_HLADR was analyzed into 1 assay endpoint. This assay endpoint, BSK_BE3C_HLADR, was analyzed with bidirectional fitting relative to DMSO as the negative control and baseline of activity. Using a type of binding reporter, gain or loss-of-signal activity can be used to understand changes in the signaling as they relate to the gene HLA-DRA. Furthermore, this assay endpoint can be referred to as a primary readout, because this assay has produced multiple assay endpoints where this one serves a signaling function. To generalize the intended target to other relatable targets, this assay endpoint is annotated to the cell adhesion molecules intended target family, where the subfamily is MHC Class II.
# The levels of cell surface (or secreted, indicated by the prefix "s") biomarker endpoints were measured by ELISA. Overt cytotoxicity to cells in confluent adherent cultures (all systems other than the BT system) was assessed by measuring total protein levels using sulforhodamine B (SRB) staining in parallel cultures at the time of biomarker measurements, indicated as SRB endpoints. For proliferation assays for adherent cell types, individual cell types are cultured at sub-confluence and relative cell numbers quantified by SRB staining at time points optimized for each system (48 h: 3C and CASM3C systems; 72 h: BT and HDF3CGF systems; 96 h: SAg system). SRB was performed by staining cells with 0.1% SRB after fixation with 10% TCA and reading wells at 560 nm.Viability and proliferation of PBMC (T cells) was quantified by Alamar Blue reduction for the SAg and BT systems. For PBMC viability (referred to as PBMC Cytotoxicity within the assay endpoint names), cells were plated (75,000/well in a 96-well plate) and then chemical samples added for 1 h before addition of activators, SEB and TSST-1 (20 ng/mL final concentration each). Cells were incubated for 90 h. Then, Alamar Blue (20 uL/well) (Invitrogen, Cat DAL1100) was added for 6 h, and the plates were read with a fluorescence microplate reader at 546/580 nm (excitation/emission). For PBMC proliferation, cells were plated and activated as above but incubated for only 16 h prior to addition of Alamar Blue. Plates were read after 6 h.
SMILES,AC50,outcome
CCOc1cc(C(C)(C)C)ccc1C1COC(c2c(F)cccc2F)=N1 (stereo not given),14.3 µM (active),–
Nc1c(Cl)c(F)nc(OCC(=O)O)c1Cl,–,inactive
COc1cc(Cl)c(OC)cc1Cl,–,inactive
Nc1cnn(-c2ccccc2)c(=O)c1Cl,–,inactive
CC1(C)C(C(=O)OC(C#N)c2cccc(Oc3ccccc3)c2)C1(C)C (stereo not given),–,inactive
CCCC(=NOCC)C1=C(O)CC(CC(C)SCC)CC1=O (stereo not given),–,inactive
Clc1nc(Cl)nc(Nc2ccccc2Cl)n1,–,inactive
O=P(O)(O)CCCl,–,inactive
CC(C)Nc1nc(Cl)nc(NC(C)C)n1,–,inactive
N#Cc1c(Cl)cccc1Cl,–,inactive
CN/C(=N\[N+](=O)[O-])NCc1cnc(Cl)s1,–,inactive
CCSC(=O)N1CCCCCC1,–,inactive
Clc1cccc(C(Cl)(Cl)Cl)n1,–,inactive
CS(=O)(=O)c1ccc(C(=O)C2C(=O)CCCC2=O)c([N+](=O)[O-])c1,–,inactive
COP(=S)(OC)Oc1ccc([N+](=O)[O-])c(C)c1,20 µM (active),–
Nc1c(Cl)c(Cl)nc(C(=O)O)c1Cl,–,inactive
COc1cc(OC)nc(NC(=O)NS(=O)(=O)c2ncccc2OCC(F)(F)F)n1,–,inactive
CSC(=O)c1c(C(F)F)nc(C(F)(F)F)c(C(=O)SC)c1CC(C)C,–,inactive
Cc1ccc(N=CN(C)C=Nc2ccc(C)cc2C)c(C)c1,26.7 µM (active),–
CCOc1nc(C(Cl)(Cl)Cl)ns1,–,inactive

SMILES,AC50,outcome
COC(=O)NS(=O)(=O)c1ccc(N)cc1,–,inactive
CCNC(=O)NC(=O)C(C#N)=NOC,–,inactive
CC(C)NC(=O)N1CC(=O)N(c2cc(Cl)cc(Cl)c2)C1=O,–,inactive
CCOP(=O)(OCC)Oc1nc(Cl)c(Cl)cc1Cl,–,inactive
CCCN(CC)CC1COC2(CCC(C(C)(C)C)CC2)O1 (stereo not given),–,inactive
COc1ccc(-c2ccccc2)cc1NNC(=O)OC(C)C,–,inactive
Cc1cnc(C2=NC(C)(C(C)C)C(=O)N2)c(C(=O)O)c1 (stereo not given),–,inactive
Cc1nc(N(C)C)nc(OC(=O)N(C)C)c1C,–,inactive
CNC(=O)N(C)c1nnc(C(C)(C)C)s1,–,inactive
OC(c1ccc(Cl)cc1)(c1ccc(Cl)cc1)C(Cl)(Cl)Cl,11.5 µM (active),–
CN=C=S,–,inactive
CCOc1nc(F)cc2nc(S(=O)(=O)Nc3c(Cl)cccc3Cl)nn12,27.9 µM (active),–
CCOC(=O)C(C)OC(=O)c1cc(Oc2ccc(C(F)(F)F)cc2Cl)ccc1[N+](=O)[O-] (stereo not given),29.7 µM (active),–
COC(=O)c1c(C(F)F)nc(C(F)(F)F)c(C2=NCCS2)c1CC(C)C,3.97 µM (active),–
O=C(Nc1ccccc1-c1ccc(Cl)cc1)c1cccnc1Cl,5.32 µM (active),–
Cn1c(-c2ccccc2)cc(-c2ccccc2)[n+]1C,3.97 µM (active),–
CCCCC(C#N)(Cn1cncn1)c1ccc(Cl)cc1 (stereo not given),–,inactive
CCC(C)n1c(=O)[nH]c(C)c(Br)c1=O (stereo not given),–,inactive
N#Cc1c[nH]cc1-c1cccc2c1OC(F)(F)O2,–,inactive
CC(C)=CC1C(C(=O)OCc2coc(Cc3ccccc3)c2)C1(C)C (stereo not given),–,inactive
